Data on 13 molecules can be found in ChEMBL document CHEMBL4513152, “CO-ADD screening of Yantai University (China) compounds”.

Structures are written as SMILES. Results with a measured potency or affinity are listed apart.

In one experiment the test system is Klebsiella pneumoniae. The following applies: Concentration 32 ug.mL-1; ASSAY_TEST Inhibition of Bacterial Growth; detection method Absorption (OD600); MEDIA CAMHB; plate type 384well; NBS; CORNING #3640; time 18 hr.
For another experiment, the system named is Candida albicans. The following applies: 32 ug/mL.
A further experiment relates to Cryptococcus neoformans. The following applies: Concentration 32 ug.mL-1; ASSAY_TEST Inhibition of Fungal Growth; detection method Resazurin; Absorption (OD600-OD570); plate type 384well; NBS; CORNING #3640.

The Inhibition is the change of the read-out against control, counted positive when it falls. With `CC(=O)O[C@H]1C[C@@]2(C)C(C[C@@H](O)C3[C@@]4(C)CC[C@@H](OC(=O)C(C)N)[C@@H](C)C4CC[C@@]32C)/C1=C(\CCC=C(C)C)C(=O)OCc1ccccc1` (some centres undefined), the values for the Inhibition in the experiment with Klebsiella pneumoniae, in the experiment on Candida albicans and in the experiment with Cryptococcus neoformans were 8.77%, 16.1% and 90.52%, respectively.
Turning to `CC(=O)O[C@H]1C[C@@]2(C)C(C[C@@H](O)C3[C@@]4(C)CC[C@@H](OC(=O)c5ccccc5C(=O)Nc5ccc(N)cc5)[C@@H](C)C4CC[C@@]32C)/C1=C(\CCC=C(C)C)C(=O)OCc1ccccc1` (some centres undefined), the Inhibition in the experiment with Klebsiella pneumoniae was 5.38%; in the experiment on Candida albicans it was 25%; with Cryptococcus neoformans, -105.92%.
Turning to `CC(=O)O[C@H]1C[C@@]2(C)C(C[C@@H](O)C3[C@@]4(C)CC[C@@H](OC(=O)c5ccccc5C(=O)Nc5cccc(N)c5)[C@@H](C)C4CC[C@@]32C)/C1=C(\CCC=C(C)C)C(=O)OCc1ccccc1` (some centres undefined), the Inhibition is 1.34% with Klebsiella pneumoniae, 1.55% in the experiment with Candida albicans and -66.02% in the experiment on Cryptococcus neoformans.
For `CC(=O)O[C@H]1C[C@@]2(C)C(CC(=O)C3[C@@]4(C)CCC(=O)[C@@H](C)C4CC[C@@]32C)/C1=C(\CCC=C(C)C)C(=O)OCc1ccccc1` (some centres undefined), the Inhibition with Klebsiella pneumoniae was 19.97%; in the experiment with Candida albicans, 6.47%; with Cryptococcus neoformans it was -73.01%.
For the molecule `CC(=O)O[C@H]1C[C@@]2(C)C(C[C@@H](O)C3[C@@]4(C)CC[C@@H](OC(=O)C(N)CC(C)C)[C@@H](C)C4CC[C@@]32C)/C1=C(\CCC=C(C)C)C(=O)OCc1ccccc1` (some centres undefined), the figures for the Inhibition in the experiment with Klebsiella pneumoniae, with Candida albicans and in the experiment on Cryptococcus neoformans were 5.15%, 2.67% and -45.25%, respectively.
For `CC(=O)O[C@H]1C[C@@]2(C)C(C[C@@H](O)C3[C@@]4(C)CC[C@@H](OC(=O)CO[N+](=O)[O-])[C@@H](C)C4CC[C@@]32C)/C1=C(\CCC=C(C)C)C(=O)OCc1ccccc1` (some centres undefined), the Inhibition with Klebsiella pneumoniae was 17.67%; in the experiment on Candida albicans, 0.87%; in the experiment on Cryptococcus neoformans it was -43.62%.
As for `CC(=O)O[C@H]1C[C@@]2(C)C(C[C@@H](O)C3[C@@]4(C)CC[C@@H](OC(=O)CCCCO[N+](=O)[O-])[C@@H](C)C4CC[C@@]32C)/C1=C(\CCC=C(C)C)C(=O)OCc1ccccc1` (some centres undefined), the Inhibition with Klebsiella pneumoniae is 6.42%; with Candida albicans, -3.76%; with Cryptococcus neoformans, -91.73%.
For `CC(=O)O[C@H]1C[C@@]2(C)C(C[C@@H](O)C3[C@@]4(C)CC[C@@H](OC(=O)CCC(=O)O)[C@@H](C)C4CC[C@@]32C)/C1=C(\CCC=C(C)C)C(=O)OCc1ccccc1` (some centres undefined), the Inhibition was 31.46% in the experiment with Klebsiella pneumoniae, -1.56% in the experiment with Candida albicans and -100.19% with Cryptococcus neoformans.
Consider `CC(=O)O[C@H]1C[C@@]2(C)C(C[C@@H](O)C3[C@@]4(C)CC[C@@H](O)[C@@H](C)C4CC[C@@]32C)/C1=C(\CCC=C(C)C)C(=O)Oc1ccc(CCO[N+](=O)[O-])cc1` (some centres undefined), for which the Inhibition in the experiment on Klebsiella pneumoniae was 24.64%; with Candida albicans, 7.08%; with Cryptococcus neoformans, -126.19%.
The matching figures for `CC(=O)O[C@H]1C[C@@]2(C)C(CC(=O)C3[C@@]4(C)CC[C@@H](OC(=O)CCCCO[N+](=O)[O-])[C@@H](C)C4CC[C@@]32C)/C1=C(\CCC=C(C)C)C(=O)OCc1ccccc1` (some centres undefined): 10.79%, -1.47% and -85.18%.
With `CC(=O)O[C@H]1C[C@@]2(C)C(C[C@@H](O)C3[C@@]4(C)CC[C@@H](OC(=O)c5ccccc5C(=O)OCCc5ccc(OCCO[N+](=O)[O-])cc5)[C@@H](C)C4CC[C@@]32C)/C1=C(\CCC=C(C)C)C(=O)OCc1ccccc1` (some centres undefined), the results for the Inhibition with Klebsiella pneumoniae, in the experiment on Candida albicans and in the experiment with Cryptococcus neoformans were 4.99%, -0.23% and -57.39%, respectively.
As to `CC(=O)O[C@H]1C[C@@]2(C)C(C[C@@H](O)C3[C@@]4(C)CC[C@@H](OC(=O)C(N)C(C)C)[C@@H](C)C4CC[C@@]32C)/C1=C(\CCC=C(C)C)C(=O)OCc1ccccc1` (some centres undefined), the values for the Inhibition in the experiment on Klebsiella pneumoniae, in the experiment with Candida albicans and with Cryptococcus neoformans were 18.28%, 14.4% and 88.23%, respectively.
On to `CC(=O)O[C@H]1C[C@@]2(C)C(C[C@@H](O)C3[C@@]4(C)CC[C@@H](OC(=O)CCCCCO[N+](=O)[O-])[C@@H](C)C4CC[C@@]32C)/C1=C(\CCC=C(C)C)C(=O)OCc1ccccc1` (some centres undefined), for which the Inhibition in the experiment on Klebsiella pneumoniae was -0.98%; in the experiment with Candida albicans it was -2.51%; in the experiment with Cryptococcus neoformans, -81.56%.
